Reference: PubChem BioAssay AID1421 (Emory University Molecular Libraries Screening Center, 2008)
Among all 1,300 compounds or so, about 140 (11%) were called active. No rule for the calls is given here. These entries were drawn from the full list. Entries with a potency or affinity are not part of this list.

biological target: Prostaglandin E2 receptor EP2 subtype (Homo sapiens) (UniProt P43116); test: EP2 receptor modulators, dose response, cell-based, human EP2, PGE2 EC50 shift (AID 1421); conditions: EP2-expressing cells, PGE2 EC50 shift by compound; at 20 µM
Sequence (P43116 whole entry, looked up): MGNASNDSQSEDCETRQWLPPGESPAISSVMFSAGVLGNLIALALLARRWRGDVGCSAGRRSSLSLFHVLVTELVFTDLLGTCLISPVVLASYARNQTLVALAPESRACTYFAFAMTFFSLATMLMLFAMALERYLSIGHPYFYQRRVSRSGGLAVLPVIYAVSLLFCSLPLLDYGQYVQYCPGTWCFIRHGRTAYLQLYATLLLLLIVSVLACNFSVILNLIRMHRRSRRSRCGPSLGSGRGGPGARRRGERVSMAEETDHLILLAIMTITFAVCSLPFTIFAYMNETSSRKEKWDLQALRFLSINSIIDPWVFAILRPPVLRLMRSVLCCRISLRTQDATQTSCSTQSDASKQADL

PGE2 EC50 with compound, inactive:
Cn1c(=O)c2c(nc(CN3CCN(c4ccccc4)CC3)n2Cc2c(F)cccc2Cl)n(C)c1=O 0.37 nM
CCn1c(=NC(=O)c2ccc(S(=O)(=O)N3CCOCC3)cc2)sc2cccc(OC)c21 1.76 nM
Cn1c(=O)c2c(nc(SCC(=O)N3CCc4ccccc4C3)n2C)n(C)c1=O 0.76 nM
COc1cccc(N=c2oc3c(C)ncc(CO)c3cc2C(=O)Nc2ccccc2OC)c1 0.96 nM
COc1cc2ccccc2cc1C(=O)NC(=S)Nc1cc(C(=O)O)ccc1C 58.1 nM
Cc1cc2cc3c(cc2nc1SCC(=O)OC(C)C)OCO3 0.21 nM
Cc1cc(SCC(=O)c2ccccc2)nc2ccccc12 1.19 nM
C=CCSc1nc(N(CC)CC)c2sccc2n1 0.61 nM
Cc1cccc(Cn2c(=O)n(Cc3ccco3)c(=O)c3ccccc32)c1 0.31 nM
O=c1c2ccccc2n(Cc2ccc(Cl)cc2)c(=O)n1Cc1ccco1 0.38 nM
CCOC(=O)c1sc2nccc(N(C)C)c2c1N=CNOCc1ccccc1 0.21 nM
c1ccn(-c2ncnc3sc4c(c23)CCCC4)c1 0.38 nM
CSc1nnc2c3ccccc3c3ccccc3c2n1 0.24 nM
Fc1ccccc1Nc1nc2c(s1)CCc1ccccc1-2 0.26 nM
C=C[C@@](C)(O)CCC1C(=C)C[C@H](O)C2C(C)(C)CCCC12C (stereo partly specified) 0.59 nM
COC(=O)CSc1nc(Cc2ccccc2)nc2ccccc12 0.17 nM
CCOC(=O)CSc1nc(Cc2ccccc2)nc2ccccc12 0.35 nM
CCN(Cc1cc(Cl)cc(C)c1O)Cc1c(O)ccc2ccccc12 0.73 nM
Cc1ccc(-c2cccc(C(=O)NCc3ccccc3)n2)c2ccccc12 0.42 nM
COC(=O)c1c(C)nc2ccccc2c1-c1ccccc1 0.22 nM
CCCn1c(C)nc2c(c1=O)c1nc3ccccc3nc1n2CCC1=CCCCC1 0.36 nM
CCCCOc1ccccc1NC(=O)c1scc2c1OCCO2 0.31 nM
O=C(Nc1cccc(Cl)c1N1CCCCC1)c1ccc2c(c1)OCCO2 0.26 nM
CCOC(=O)c1c(NC(=O)CSc2nnnn2CC)sc(C)c1C 0.73 nM
O=C(Nc1ccccc1)c1nn(-c2cccc(C(F)(F)F)c2)ccc1=O 0.1 nM
O=C(Cc1ccccc1)Nc1ccccc1N1CCN(c2ccccc2)CC1 0.28 nM
O=C(COc1ccccc1)Nc1ccccc1N1CCN(c2ccccc2)CC1 0.2 nM
CN(C)c1ncc(S(=O)(=O)c2ccccc2)c(-c2ccccc2Cl)n1 0.23 nM
O=C(CSc1nc2ccccc2o1)Nc1ccccc1N1CCCCCC1 0.53 nM
O=C(c1ccccc1O)N1N=C(c2ccccc2)CC1(O)C(F)(F)F (stereo unspecified) 0.51 nM
NC(=O)c1sc2nc(N3CCCCC3)c3c(c2c1N)CCCC3 0.08 nM
N#Cc1sc2nc(N3CCCCC3)c3c(c2c1N)CCCC3 0.26 nM
Cc1ccc(S(=O)(=O)n2c3ccc(Cl)cc3c3nc(C)sc32)cc1 0.13 nM
Cc1cccc(C)c1OCc1nnc(SCC(=O)Nc2nccs2)n1-c1ccccc1 0.57 nM
CC(=O)c1ccc2c(c1)c1ccccc1n2CC(C)C 0.19 nM
Cc1cc([N+](=O)[O-])c(C)c(Br)c1C 0.91 nM
O=C(O)c1nc2nc(Cl)c(Cl)nc2[nH]1 0.87 nM
O=C(Nc1ccccc1N1CCCC1)c1cc2ccccc2o1 0.19 nM
O=C(Nc1ccccc1Oc1ccccc1)c1cnccn1 0.75 nM
O=C(Nc1ccccc1N1CCCCC1)c1cccc(F)c1 0.33 nM
O=C(Nc1ccccc1N1CCCCC1)c1ccc(F)cc1 0.41 nM
CC1CCN(c2ccccc2NC(=O)c2ccc(F)cc2)CC1 0.3 nM
O=C(CNCC1CCCCC1)Nc1ccccc1N1CCCCC1 0.57 nM
O=C(Nc1ccccc1N1CCCCC1)c1cccc([N+](=O)[O-])c1 0.3 nM
O=C(Nc1ccccc1N1CCCCC1)c1ccc2nccnc2c1 0.08 nM
CCOC(=O)c1c(N)sc(-c2ccccc2)c1C 0.8 nM
O=C(CO/N=C/c1ccccc1)N1c2ccccc2Oc2ccccc21 0.59 nM
CC1CCN(c2nc3c(c(=O)[nH]c(=O)n3C)n2CC(C)CSc2nnnn2-c2ccccc2)CC1 (stereo unspecified) 0.73 nM
COC(=O)c1cc2occc2n1Cc1cccc(C)c1 0.36 nM
CCc1nc2c(cnn2-c2ccc(Cl)cc2)c(=O)n1-c1ccc(OC)cc1 1.12 nM
COc1ccc(Cl)cc1-n1c(C)ccc1C 0.33 nM
CCCCc1nc(SCCOC)c2c(=O)n(C)c(=O)n(C)c2n1 0.46 nM
CCC(=O)Oc1ccc(C(CC)C(CC)c2ccc(OC(=O)CC)cc2)cc1 (stereo unspecified) 0.53 nM
O=c1c2ccccc2c(=O)n(Cc2ccccc2)n1Cc1ccccc1 0.08 nM
CC(=O)Oc1ccc2ccccc2c1C(NC(=O)Cc1ccccc1)c1ccccc1 (stereo unspecified) 0.32 nM
COc1ccc(CSC2=C(C#N)C(=O)NC3(CCCCC3)S2)cc1 0.76 nM
O=C(Nc1ccccc1N1CCCCC1)c1ccc(Cl)c([N+](=O)[O-])c1 0.55 nM
COc1ccc(C(=O)Nc2ccccc2N2CCCCC2)cc1[N+](=O)[O-] 0.44 nM
Cc1cccc(-n2c(CCc3ccccc3)nnc2SCC(=O)c2ccccc2)c1 0.19 nM
COc1ccccc1C(CC(=O)c1ccccc1)CC(=O)c1ccccc1 0.61 nM
O=c1[nH]c(=S)c2c(n1-c1ccccc1)CCC2 1.62 nM
COc1ccc2c(-c3ccccc3)cc(N3CCOCC3)nc2c1 0.43 nM
CCSc1nnc(-c2ccc(Cl)cc2)c2ccccc12 2.31 nM
Cc1cccc(/C=N/Nc2cc(N3CCOCC3)nc(N3CCOCC3)n2)c1 0.59 nM
COc1ccc(C2=Nn3c(nnc3C3CCCCC3)SC2)cc1OC 0.48 nM
CCOC(=O)C1=C(CC)OC(N)=C(C#N)C1c1ccsc1 (stereo unspecified) 0.52 nM
CCn1c2ccc(Cl)cc2c2nc3ccccc3nc21 0.4 nM
O=c1c2ccccc2nc(/C=C/c2ccccc2)n1CCc1ccccc1 0.1 nM
C=CCOc1c(Br)cc(/C=N/n2c(CC)n[nH]c2=S)cc1Br 0.13 nM
CC(C)c1nc(N2CCN(C(=O)c3ccccc3)CC2)c(C#N)c2c1COC(C)(C)C2 0.35 nM
Cc1nc2ccccn2c1C(=O)CSc1ccc(Cl)cc1Cl 5.69 nM
Cc1cc(C(=O)NCC(c2ccco2)N(C)C)no1 (stereo unspecified) 0.8 nM
O=S(Cc1cc(Sc2ccccc2)nc(-c2ccccc2)n1)c1ccccc1 (stereo unspecified) 0.32 nM
CCOC(=O)c1oc2ccccc2c1NC(=O)c1cccc(OC)c1OC 0.43 nM
CCOC(=O)c1c(NC(=O)c2ccncc2)sc(C)c1C 0.45 nM
CCOC(=O)c1[nH]c2ccc(OC)cc2c1NS(=O)(=O)c1ccc(Cl)s1 0.39 nM
CCOC(=O)c1cc2sc(C)cc2n1C(C)C(=O)OCC (stereo unspecified) 0.35 nM
CCOC(=O)CNC(=O)c1ccc2c(c1)OCCO2 0.46 nM
CCOC(=O)c1c(-c2ccc(C)cc2)csc1NC(=O)c1ccc(N2C(=O)CCC2=O)cc1 0.29 nM
Cc1ccccc1Cn1c(-c2cncs2)nc2ccccc21 0.55 nM
c1ccc(CCc2ccccc2-c2nc(-c3cccnc3)no2)cc1 0.18 nM
CCOC(=O)c1c(NC(=O)CSc2nnc(N)s2)sc(C)c1-c1ccc(C)cc1 0.35 nM
Cc1cccc(N=N/C(=C\O)C(=O)c2ccc(Br)cc2)c1 0.18 nM
Cc1cc(C)c(S(=O)(=O)O)c(C)n1 0.61 nM
COC(=O)c1[nH]c2ccccc2c1NS(=O)(=O)c1ccc(F)c(C)c1 0.41 nM
Cn1c(=O)[nH]c(=O)c2c1nc(CN1CCN(c3ccccc3F)CC1)n2CCCc1ccccc1 0.47 nM
S=c1[nH]nc(-c2ccc(Br)o2)n1Cc1ccccc1 0.8 nM
Cn1c(=O)c(NCCc2ccccc2)c2c3c(cccc31)C(=O)c1ccccc1-2 0.58 nM
Cc1ccc2c3c(cccc13)-c1ccccc1C2=O 0.36 nM
NC(=O)CSc1nnc(-c2cccc(S(=O)(=O)N3CCOCC3)c2)n1C1CCCCCC1 0.63 nM
Cc1noc(C)c1CSc1nc2sc3c(c2c(=O)n1C)CCCC3 0.89 nM
CCCSc1nc(N2CCCC2)c2c(c1C#N)CC(C)(C)OC2 0.26 nM
Cc1cc2ccc(C)c(C)c2nc1SCC#N 0.35 nM
C=CCn1c(CCc2cc(C(C)(C)C)c(O)c(C(C)(C)C)c2)n[nH]c1=S 0.58 nM
OCCCNc1nc(-c2ccc(Cl)cc2)nnc1-c1ccc(Br)cc1 1.44 nM
CC(OC(=O)c1oc2ccccc2c1COc1ccccc1)C(=O)NC(N)=O (stereo unspecified) 0.23 nM
